Experimental findings from ChEMBL document CHEMBL1961873, “Compounds: GSK PKIS; Assays: Nanosyn kinase panel” (2012) are described below.
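Note: each value is a mean percent inhibition of PHKG1.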

Sequence of Phosphorylase b kinase gamma catalytic chain, skeletal muscle/heart isoform (Homo sapiens) (Q16816 whole entry, looked up, canonical isoform): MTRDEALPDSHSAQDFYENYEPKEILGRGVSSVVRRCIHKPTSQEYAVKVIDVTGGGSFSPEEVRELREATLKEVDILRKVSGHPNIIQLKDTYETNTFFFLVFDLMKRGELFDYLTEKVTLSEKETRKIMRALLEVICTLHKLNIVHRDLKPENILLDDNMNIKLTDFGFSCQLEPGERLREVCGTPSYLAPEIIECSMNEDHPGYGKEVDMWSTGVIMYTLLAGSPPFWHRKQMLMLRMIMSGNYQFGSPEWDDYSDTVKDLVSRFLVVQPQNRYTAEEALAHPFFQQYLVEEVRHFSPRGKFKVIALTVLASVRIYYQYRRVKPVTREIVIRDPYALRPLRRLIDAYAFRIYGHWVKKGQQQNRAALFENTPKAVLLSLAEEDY

The experiment addresses Phosphorylase b kinase gamma catalytic chain, skeletal muscle/heart isoform (Homo sapiens) (UniProt Q16816). As to conditions: at 1 µM.
The compound `Cc1ccc(Nc2ccnc(Nc3cccc(C(N)=O)c3)n2)cc1O` displayed an inhibition of 10.4%.
With `CN(c1ccc(NC(=O)Nc2ccc(OC(F)(F)F)cc2)cc1)c1ccnc(Nc2cccc(S(N)(=O)=O)c2)n1`, the inhibition came to 9.58%.
In turn, `CN1CCN(C(=O)c2ccc(NC(=O)Nc3ccc(N(C)c4ccnc(Nc5ccc(CS(C)(=O)=O)cc5)n4)cc3)cc2)CC1` yielded an inhibition of 1.5%.
`NS(=O)(=O)c1ccc(N/N=C2\C(=O)Nc3ccc(Cl)cc32)cc1` displayed an inhibition of 14.3%.
For `c1ccc(Nc2ncc(-c3ccccc3)o2)cc1`, the inhibition amounted to 10.9%.
`CS(=O)(=O)CCNCc1nc(-c2ccc3ncnc(Nc4ccc(OCc5cccc(C(F)(F)F)c5)cc4)c3c2)cs1` yielded an inhibition of 3.14%.
`COC(=O)c1ccc2c(c1)C(=Cc1cc(Br)c(O)c(Br)c1)C(=O)N2` gave an inhibition of 7.49%.
Turning to `O=C(Nc1ccc(Oc2ccc3[nH]c(NC(=O)c4ccco4)nc3c2)cc1)Nc1cc(C(F)(F)F)ccc1F`, the inhibition came out at 8.29%.
Then `CC(C)c1ccc(Nc2nccc(-c3cnn4ncccc34)n2)cc1`, with 7.97%; and `CS(=O)(=O)Nc1cccc(-c2ccc3c(NC(=O)C4CC4)n[nH]c3c2)c1`, with 6.04%; and `COC(=O)Nc1nc2cc(Oc3ccc(NC(=O)Nc4cccc(Br)c4)cc3)ccc2[nH]1`, with 4.55%.
As to `N#Cc1cccc(Nc2nccc(-c3cnn4ncccc34)n2)c1`, the inhibition turned out to be 58.3%.
`NS(=O)(=O)c1ccc(Nc2cc(-c3cccc(O)c3)n[nH]2)cc1` returned an inhibition of 12.8%.
The compound `CC(C)c1ccc2c(c1)NC(=O)/C2=N/Nc1ccc(S(N)(=O)=O)cc1` showed an inhibition of 1.14%.
Regarding `Cc1cc(O)cc(C)c1/C=C/c1cncc(C(=O)N(C)C)c1`, the inhibition came to 2.61%.
The compound `c1ccc(Cc2nc3ccc(Nc4ncnc5ccccc45)cc3[nH]2)cc1` showed an inhibition of 4.75%.

By inhibition is commonly meant the percentage by which the read-out fell short of the control. Lower therefore signals a response near the control.
